Gal4-VP16 FLuc – Gal4-VP16 reporter inhibition counter-screen | Drosophila S2 Gal4-VP16 UAS-luciferase, luminescence, 20 h | Potency, µM (highest dose often 53.6 µM), inactives show at the highest dose activity, negative = inhibition, usual class: inhibitors | 3.5% of 310,000 active | AID 2546;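 also: Gal4-VP16 expression switched on by copper sulfate through the metallothionein promoter; nearly all actives have a fitted effect of over 50% in size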
PLK1 PBD block – inhibitors of human PLK1 polo-box domain binding | Plk1 PBD binding of FITC phosphopeptide, fluorescence polarization | P53350 | 2.8% of 360,000 active | Potency, µM, without a hit: max response, negative = inhibition, usual class: inhibitors; also: series mostly up to about 57 µM; nearly all actives have a fitted effect of over 65% in size
Target sequence (P53350 whole entry, looked up, the tested form may be a part): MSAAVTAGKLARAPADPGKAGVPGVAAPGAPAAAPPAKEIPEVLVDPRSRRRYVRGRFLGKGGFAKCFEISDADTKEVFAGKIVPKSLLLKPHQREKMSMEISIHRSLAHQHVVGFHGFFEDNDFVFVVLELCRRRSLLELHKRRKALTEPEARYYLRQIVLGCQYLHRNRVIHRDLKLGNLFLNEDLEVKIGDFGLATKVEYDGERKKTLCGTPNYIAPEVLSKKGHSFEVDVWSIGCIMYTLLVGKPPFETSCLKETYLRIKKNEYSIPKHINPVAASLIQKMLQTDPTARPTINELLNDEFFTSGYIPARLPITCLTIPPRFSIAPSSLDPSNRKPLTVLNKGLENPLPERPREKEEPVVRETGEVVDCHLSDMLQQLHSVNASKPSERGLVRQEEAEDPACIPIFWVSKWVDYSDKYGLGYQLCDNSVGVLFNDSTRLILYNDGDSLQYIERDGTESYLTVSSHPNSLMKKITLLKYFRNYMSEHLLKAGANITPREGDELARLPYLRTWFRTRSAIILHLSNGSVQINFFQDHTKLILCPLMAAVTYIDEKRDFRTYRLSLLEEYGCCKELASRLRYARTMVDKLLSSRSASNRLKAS
ALDH1A1 inh – ALDH1A1 (human) enzyme inhibition; Purified ALDH1A1, NADH fluorescence, propionaldehyde substrate; Potency, µM (top dose mostly 75.3 µM), inactives show at the top dose activity, negative = inhibition, hits mostly inhibitors; 7.3% of 220,000 active; AID 1030; active = well fitted inhibition curve with a large enough effect, not every such curve was filed as active; inconclusive = small, poorly fitted or top-dose-only effect, or another doubt; inactive = no such curve, though single readings can be large or run the other way;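 also: plate controls were no enzyme wells and a reference inhibitor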
Sfp inh – Sfp phosphopantetheinyl transferase inhibition; Q9F4F7; Biochemical Sfp PPTase activity, qHTS; Potency, µM, inactives show largest response in the series, negative = inhibition, actives largely listed as inhibitors; 3.5% of 310,000 active;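 also: the enzyme is Sfp with the accession as filed and its product quenches rhodamine fluorescence; 0% = enzyme reaction without inhibitor and -100% = no enzyme wells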
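Buffer: 50 mM Hepes-Na pH 7.6, 10 mM MgCl2, 0.01% Nonidet P-40, 0.01% BSA. Enzyme 15 nM, pre-exposed to compound 15 min; substrates then added and fluorescence change tracked over 30 min.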
RORg inh – ROR gamma (mouse) transcription inhibition. P51450. Drosophila S2 Gal4-RORgamma UAS-luciferase reporter, 20 h. Potency, µM (top dose mostly 53.6 µM), without a hit: at the top dose activity change, negative = inhibition, hits mostly inhibitors. 5.4% of 310,000 active. AID 2551; also: nearly all actives have a fitted effect of over 60% in size
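In this cell-based reporter format, copper sulfate (700 uM final) drives Gal4–ROR gamma fusion expression from a metallothionein promoter in Drosophila Schneider cells; compounds preincubated 1 hr, reporter read after 20 hr at ambient temperature.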
* = called active by the depositor; ? = inconclusive; / = not tested or not shown; [ ] = remark or other dose. Rows were chosen to be rich in hits. Some 12% of all compounds tested hit in one or more screens of this group. Unless noted, calls follow the shape of the dose curve; as a rule, active = well fitted curve in the direction sought with a large enough effect; inconclusive = small, poorly fitted or top-dose-only effect, or another doubt; inactive = no such curve, though single readings can be large; an effect the other way counts as inactive or inconclusive. Unless noted, % is scaled to controls: 0 for no effect and ±100 for the full control effect; potency is read from the fitted curve at half-maximal effect.

SMILES	Gal4-VP16 FLuc	PLK1 PBD block	ALDH1A1 inh	Sfp inh	RORg inh
O=C(Oc1ccccc1-c1csnn1)c1cccs1	-8%	?	18µM*	2%	15%
Cc1nc2ccc(NS(=O)(=O)c3c(C)c(C)cc(C)c3C)cc2s1	-21%	?	-15%	-27%	?
COc1cc(SC)ccc1C(=O)Nc1ncc(C)s1	?	-1%	?	11%	2.5µM*
CC(C)CC(=O)N1CCN(C(=O)CCC2CCCC2)CC1	-4%	27µM*	-15%	8%	6%
O=S(=O)(c1cccc(C(F)(F)F)c1)N1c2ccccc2-n2cccc2[C@H]1c1cccnc1	/	/	-4%[13.5 µM]	/	/
O=C(Cc1cc(=O)[nH][nH]1)N/N=C/c1c(F)cccc1Cl	-4%	-2%	3%	16%	12%
Cc1ccc(S(=O)(=O)N2C[C@H]3C(=O)C[C@@H](c4cccs4)N(S(=O)(=O)c4ccc(C)cc4)[C@H]3C[C@H]2c2ccccc2)cc1	/	-11%	/	/	/
Cc1oc(-c2ccc(Cl)cc2)nc1CN1CCCN(C(=O)c2ccco2)CC1	12%	-6%	/	-4%	3%
COc1ccc(/C=N/NC(N)=S)cc1	?	-7%	/	-13%	11µM*
COc1ccc2[nH]c(=O)c(CN(Cc3ccco3)C(=O)c3ccccc3)cc2c1	-2%	-15%	?	-2%	?
Cn1c(=O)c2c(nc(CN3CCN(Cc4ccccc4)CC3)n2CCN2CCOCC2)n(C)c1=O	2%	-9%	?	7%	1.6µM*
C=CCN1C(=O)/C(=C2/Sc3ccccc3N2CC)SC1=S	-21%	-12%	/	6%	-29%
Cc1cc(C)c[n+](C2=C([O-])c3ccccc3C(=O)/C2=N\S(=O)(=O)c2cccs2)c1	-2%	-25%	-10%	1%	32%
Cc1c(Br)ccc(NC(=O)CCN2C(=O)C3C4CCC(C4)C3C2=O)c1C (centres undefined)	17%	1%	32µM*	6%	?
C/C(=N\NC(=O)c1ccco1)c1cc2ccccc2o1	-9%	-4%	-10%	-7%	0%
Cc1nc(N2CCN(C(=O)c3ccco3)CC2)c2oc3ccccc3c2n1	18%	-4%	28µM*	-7%	13%
CCOc1cc(/C=N/NC(=O)c2ccccn2)ccc1OC(=O)c1ccc(F)cc1	?	-1%	/	-2%	18µM*
CCOC(=O)c1sc(=S)n(C)c1NC(=O)c1cccc(Br)c1	-2%	11µM*	/	18µM*	34%
CC(C)(C)OC(=O)[C@H](Cc1ccccc1)NC(=O)c1[nH]cnc1C(=O)N[C@@H](Cc1ccccc1)C(=O)OCc1ccccc1	?	0%	/	19%	7.1µM*
CCN(CC)S(=O)(=O)c1ccc(NC2c3ccccc3C(=O)N2CCN2CCOCC2)cc1 (centres undefined)	-1%	7%	0.2µM*	?	-23%
Cc1nn(Cc2ccc(Cl)cc2)c(C)c1NC(=O)c1cc(-c2ccco2)on1	-1%	-6%	3%	-8%	40%
Cc1ccc(C=NNC(=O)C(=O)Nc2ccc(Cl)c([N+](=O)[O-])c2)cc1	/	-6%	/	/	/
Cc1cccc(NC(=S)NC(=O)/C=C/c2ccco2)c1	?	?	24µM*	?	4.5µM*
O=C1CSC(=S)N1Nc1ccccc1	/	-29%	/	/	/
CN(C)C(=O)CNC(=O)C1CCCCC1	-5%	-6%	12%	29%	16%
SMILES	Gal4-VP16 FLuc	PLK1 PBD block	ALDH1A1 inh	Sfp inh	RORg inh
CC1CCCCN1c1ccc(N)cc1C(N)=O (centres undefined)	-7%	-10%	4%	-8%	-25%
Cn1cnnc1Sc1ccc(/C=C/C(=O)c2ccc(O)cc2)cc1[N+](=O)[O-]	?	-22%	-2%	-10%	10µM*
Cc1nc(SCC(=O)Nc2cccc(S(=O)(=O)N3CCOCC3)c2)nc(C)c1C	/	-19%	/	/	/
CCOC(=O)c1ccc(S(=O)(=O)N2CCC(C(=O)OCC)CC2)cc1	-4%	-3%	5%	18%	27%
COc1ccnc(N2CCN(c3ccc(Cl)cc3)CC2)c1C#N	-8%	6%	13µM*	-25%	18%
Cc1nc2ccc(C(=O)N(C)Cc3ccco3)cn2c1N(C)CC1CCCCC1	/	0%	/	/	/
O=C1ON=C(c2ccccc2)/C1=C/c1ccccc1	-22%	5.3µM*	/	45µM*	-20%
O=C(NC(=S)Nc1nc2c(s1)CCCC2)c1ccccc1	0.63µM*	-17%	?	8%	0.56µM*
O=C(Nc1ccccc1)Nc1nc(-c2ccc(F)cc2)cs1	2%	-9%	3%	-10%	-6%
CN(C)S(=O)(=O)c1ccc(C(=O)Nc2nnc(-c3ccco3)o2)cc1	3.2µM*	-15%	-3%	-19%	1µM*
CCOC(OCC)P(=O)(O)CCCNCc1ccc(Cl)c(Cl)c1	-5%	/	2%	15%	2%
CCN(CC)CCCNC(=O)c1ccc(-n2c(=O)c(=O)[nH]c3ccccc32)cc1	/	/	0%	/	/
CCNC(=S)N/N=C/c1c(Cl)cccc1Cl	2.8µM*	-6%	14%	11%	2.5µM*
CC(=O)N/N=C/c1ccc([N+](=O)[O-])o1	3.5µM*	/	/	2%	?
C/C(=N/NC(=O)COc1cc(C)ccc1C(C)C)C(=O)O	4%	0%	?	-13%	5%
COCc1c(C(=O)OC)nnn1-c1ccc(C(F)(F)F)cc1[N+](=O)[O-]	4%	27µM*	7%	26%	?
CCC(=O)Nc1ccc(Cl)c(NC(=S)NC(=O)COc2ccc(Cl)cc2)c1	-16%	-7%	0%	6%	-18%
CCCOc1ccc(C(=O)Nc2ccc(NC(=O)c3cccs3)cc2)cc1	-7%	-13%	/	11%	6%
NC(=O)COC(=O)c1ccc2c(c1)S(=O)(=O)N=C1CCCCCN12	-5%	0%	8.9µM*	7%	-1%
NC(=O)c1cccc(Nc2nc(C(N)C3CCCCC3)cs2)n1 (centres undefined)	/	-4%	/	/	/
Cc1cc2ccccn2c1C(=O)c1ccc(Cl)c([N+](=O)[O-])c1	5%	3%	2%	-1%	18%
Cc1c(OCC(=O)N[C@H](C(=O)O)c2ccccc2)ccc2c3c(c(=O)oc12)CCCC3	-2%	-6%	/	23%	-6%
COc1cccc(-n2c(SCC(=O)N3CCCCC3)nc3c([nH]c4ccccc43)c2=O)c1	-3%	2%	8%	0%	15%
O=C(NCc1ccc(F)cc1)c1ccc(CS(=O)(=O)Cc2ccccc2F)o1	-12%	-9%	13µM*	-10%	?
CC(C)(C)N1C(=O)[C@@H]2[C@H]3C(=CC[C@H]2C1=O)C(=O)[C@H]1O[C@H]1[C@H]3O	?	/	?	-16%	1.4µM*
COc1cc(/C=N/Nc2ccccc2[N+](=O)[O-])cc(OC)c1O	1%	-6%	-2%	-1%	29%
CC(=O)N1c2ccccc2N=C(c2ccc(C(F)(F)F)cc2)C1C(=O)NC1CCCC1 (centres undefined)	/	2%	/	/	/
COc1ccc(CCNC(=O)CCS(=O)(=O)c2ccc3c(c2)NC(=O)CS3)cc1OC	-5%	30µM*	/	16%	-21%
COc1ccc(-n2nc3cc(C)c(NC(=S)NC(=O)c4ccccc4C)cc3n2)cc1	?	-18%	?	-15%	3.2µM*
